# Data: PubChem BioAssay AID1159580 (chemical genetic matrix, 2015)
# Where “and” joins values, the source holds several entries; their conditions need not be identical. Equal entries are not always repeated. About 2,000 (36%) of roughly 5,500 compounds were called active. Roughly 18% stayed inconclusive and do not appear here. Rule as the data show it: active = normalized growth mostly below about 0.91 (no sharp cut-off); inconclusive = no clear call, values can overlap the other calls; inactive = mostly above about 0.92. This is one part of the list.
# Assay: chemical genetic growth profiling, strain panel (AID 1159580);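 also: tested at 20 µM; growth read once vehicle control cultures reached saturation at 30 °C; 1 = growth at the plate median or of vehicle wells; lower values mean less growth of the strain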
# Conditions: S. cerevisiae deletion strains, growth OD
smiles,measurement,setting,value
O=C1OC(=O)C2C3CCC(O3)C12 (stereo not given),normalized growth,"locus YAL013W, strain DEP1, stronger effect = lower value",1.03 (inactive)
same,normalized growth,"locus YAL021C, strain ccr4, stronger effect = lower value",1.02 (inactive)
same,normalized growth,"locus YAL026C, strain drs2, stronger effect = lower value",1.02 (inactive)
same,normalized growth,"locus YAL030W, strain snc1, stronger effect = lower value",1.03 (inactive)
same,normalized growth,"locus YAL040C, strain CLN3, stronger effect = lower value",1 (inactive)
same,normalized growth,"locus YBL061C, strain skt5, stronger effect = lower value",1.01 (inactive)
same,normalized growth,"locus YBR009C, strain hhf1, stronger effect = lower value",1 (inactive)
same,normalized growth,"locus YBR021W, strain FUR4, stronger effect = lower value",0.947 (inactive)
same,normalized growth,"locus YBR023C, strain chs3, stronger effect = lower value",1.02 (inactive)
same,normalized growth,"locus YBR171W, strain sec66, stronger effect = lower value",1.02 (inactive)
same,normalized growth,"locus YBR229C, strain ROT2, stronger effect = lower value",1 (inactive)
same,normalized growth,"locus YBR231C, strain swc5, stronger effect = lower value",1 (inactive)
same,normalized growth,"locus YBR279W, strain paf1, stronger effect = lower value",1 (inactive)
same,normalized growth,"locus YCL011C, strain gbp2, stronger effect = lower value",1.01 (inactive)
same,normalized growth,"locus YCL016C, strain dcc1, stronger effect = lower value",1.03 (inactive)
same,normalized growth,"locus YCL029C, strain bik1, stronger effect = lower value",0.966 (inactive)
same,normalized growth,"locus YCL061C, strain MRC1 (second series), stronger effect = lower value",1 (inactive)
same,normalized growth,"locus YCL069W, strain vba3, stronger effect = lower value",0.994 (inactive)
same,normalized growth,"locus YCR088W, strain abp1, stronger effect = lower value",1.01 (inactive)
same,normalized growth,"locus YDL005C, strain med2, stronger effect = lower value",1.01 (inactive)
same,normalized growth,"locus YDL035C, strain GPR1, stronger effect = lower value",1.01 (inactive)
same,normalized growth,"locus YDL040C, strain nat1, stronger effect = lower value",1 (inactive)
same,normalized growth,"locus YDL074C, strain BRE1, stronger effect = lower value",1.01 (inactive)
same,normalized growth,"locus YDL101C, strain DUN1, stronger effect = lower value",1.01 (inactive)
same,normalized growth,"locus YDL134C, strain PPH21, stronger effect = lower value",1.02 (inactive)
same,normalized growth,"locus YDL185W, strain tfp1, stronger effect = lower value",0.937 (inactive)
same,normalized growth,"locus YDL192W, strain arf1, stronger effect = lower value",0.977 (inactive)
same,normalized growth,"locus YDR001C, strain nth1, stronger effect = lower value",1 (inactive)
same,normalized growth,"locus YDR069C, strain doa4, stronger effect = lower value",1.01 (inactive)
same,normalized growth,"locus YDR101C, strain arx1, stronger effect = lower value",0.982 (inactive)
same,normalized growth,"locus YDR137W, strain rgp1, stronger effect = lower value",1.06 (inactive)
same,normalized growth,"locus YDR150W, strain NUM1, stronger effect = lower value",1.03 (inactive) and 1 (inactive)
same,normalized growth,"locus YDR159W, strain sac3, stronger effect = lower value",0.98 (inactive)
same,normalized growth,"locus YDR162C, strain NBP2, stronger effect = lower value",0.987 (inactive)
same,normalized growth,"locus YDR195W, strain ref2",0.975 (inactive)
same,normalized growth,"locus YDR297W, strain sur2, stronger effect = lower value",0.998 (inactive)
same,normalized growth,"locus YDR318W, strain mcm21, stronger effect = lower value",0.981 (inactive)
same,normalized growth,"locus YDR334W, strain swr1, stronger effect = lower value",0.992 (inactive)
same,normalized growth,"locus YDR335W, strain msn5, stronger effect = lower value",1.02 (inactive)
same,normalized growth,"locus YDR363W, strain ESC2, stronger effect = lower value",1.03 (inactive)
same,normalized growth,"locus YDR388W, stronger effect = lower value",0.956 (inactive)
same,normalized growth,"locus YDR392W, strain spt3, stronger effect = lower value",1.09 (inactive)
same,normalized growth,"locus YDR502C, strain sam2, stronger effect = lower value",0.966 (inactive)
same,normalized growth,"locus YEL003W, strain gim4, stronger effect = lower value",1.01 (inactive)
same,normalized growth,"locus YEL037C, strain rad23, stronger effect = lower value",1.02 (inactive)
same,normalized growth,"locus YEL061C, strain CIN8 (second series), stronger effect = lower value",1 (inactive)
same,normalized growth,"locus YEL061C, strain CIN8, stronger effect = lower value",1.02 (inactive)
same,normalized growth,"locus YER002W, strain NOP16, stronger effect = lower value",1.02 (inactive)
same,normalized growth,"locus YER015W, strain faa2, stronger effect = lower value",1.01 (inactive)
same,normalized growth,"locus YER016W, strain bim1, stronger effect = lower value",1.01 (inactive)
same,normalized growth,"locus YER110C, stronger effect = lower value",0.97 (inactive)
same,normalized growth,"locus YER111C, strain swi4, stronger effect = lower value",1.02 (inactive)
same,normalized growth,"locus YER155C, strain BEM2 (second series), stronger effect = lower value",1.02 (inactive)
same,normalized growth,"locus YER155C, strain BEM2, stronger effect = lower value",1.02 (inactive)
same,normalized growth,"locus YER167W, strain BCK2, stronger effect = lower value",1 (inactive)
same,normalized growth,"locus YFR010W, strain ubp6, stronger effect = lower value",0.967 (inactive)
same,normalized growth,"locus YGL078C, strain dbp3, stronger effect = lower value",0.98 (inactive)
same,normalized growth,"locus YGL086W, strain mad1, stronger effect = lower value",0.995 (inactive)
same,normalized growth,"locus YGL167C, strain pmr1, stronger effect = lower value",1.01 (inactive)
same,normalized growth,"locus YGL173C, strain kem1, stronger effect = lower value",1 (inactive)
same,normalized growth,"locus YGL227W, strain vid30, stronger effect = lower value",0.996 (inactive)
same,normalized growth,"locus YGL240W, strain doc1, stronger effect = lower value",0.981 (inactive)
same,normalized growth,"locus YGL248W, strain PDE1, stronger effect = lower value",1.01 (inactive)
same,normalized growth,"locus YGL253W, strain hxk2, stronger effect = lower value",1.03 (inactive)
same,normalized growth,"locus YGR078C, strain PAC10, stronger effect = lower value",1.03 (inactive)
same,normalized growth,"locus YGR135W, strain pre9, stronger effect = lower value",0.967 (inactive)
same,normalized growth,"locus YGR229C, strain SMI1, stronger effect = lower value",1.02 (inactive)
same,normalized growth,"locus YGR252W, strain gcn5, stronger effect = lower value",0.982 (inactive)
same,normalized growth,"locus YHR013C, strain ard1, stronger effect = lower value",1.05 (inactive)
same,normalized growth,"locus YHR027C, strain rpn1, stronger effect = lower value",1.04 (inactive)
same,normalized growth,"locus YHR030C, strain SLT2, stronger effect = lower value",1.01 (inactive) and 0.877 (inactive)
same,normalized growth,"locus YHR079C, strain IRE1 (second series), stronger effect = lower value",0.98 (inactive)
same,normalized growth,"locus YHR079C, strain IRE1, stronger effect = lower value",0.919 (inactive)
same,normalized growth,"locus YHR094C, strain hxt1, stronger effect = lower value",0.98 (inactive)
same,normalized growth,"locus YHR129C, strain ARP1, stronger effect = lower value",1.03 (inactive)
same,normalized growth,"locus YHR142W, strain chs7, stronger effect = lower value",1.04 (inactive)
same,normalized growth,"locus YHR200W, strain rpn10, stronger effect = lower value",0.977 (inactive)
same,normalized growth,"locus YIL066C, strain RNR3, stronger effect = lower value",1.02 (inactive)
same,normalized growth,"locus YIL073C, strain SPO22, stronger effect = lower value",1.02 (inactive)
same,normalized growth,"locus YIL125W, strain kgd1, stronger effect = lower value",0.973 (inactive)
same,normalized growth,"locus YIR030C, strain dcg1, stronger effect = lower value",0.985 (inactive)
same,normalized growth,"locus YJL092W, strain hpr5, stronger effect = lower value",1.01 (inactive)
same,normalized growth,"locus YJL095W, strain BCK1 (second series), stronger effect = lower value",1.01 (inactive)
same,normalized growth,"locus YJL095W, strain BCK1, stronger effect = lower value",1 (inactive) and 0.875 (active)
same,normalized growth,"locus YJL115W, strain asf1, stronger effect = lower value",1 (inactive)
same,normalized growth,"locus YJL129C, strain trk1, stronger effect = lower value",1.03 (inactive)
same,normalized growth,"locus YJL134W, strain LCB3, stronger effect = lower value",1.01 (inactive)
same,normalized growth,"locus YJL154C, strain vps35, stronger effect = lower value",0.999 (inactive)
same,normalized growth,"locus YJL164C, strain tpk1, stronger effect = lower value",1 (inactive)
same,normalized growth,"locus YJL166W, strain qcr8, stronger effect = lower value",0.99 (inactive)
same,normalized growth,"locus YJL168C, strain set2, stronger effect = lower value",0.984 (inactive)
same,normalized growth,"locus YJL187C, strain SWE1 (second series), stronger effect = lower value",1.01 (inactive)
same,normalized growth,"locus YJR043C, strain POL32, stronger effect = lower value",1 (inactive)
same,normalized growth,"locus YJR066W, strain TOR1, stronger effect = lower value",0.872 (inactive)
same,normalized growth,"locus YJR075W, strain HOC1, stronger effect = lower value",1.02 (inactive)
